Assay outcomes (PubChem)
Sampled rows, rich in hits. Any-hit rate of the full collection: about 3.4%.
Giardia FBPA inh = blocks Giardia fructose-bisphosphate aldolase activity; Potency, µM (top dose mostly 59.6 µM), for the others: at the highest dose activity, negative = inhibition, usual class: inhibitors; AID 2451; purified Giardia FBPA; 290,000 compounds, 0.71% hits; A8B2U2; further: nearly all actives have a fitted effect of over 55% in size
Target sequence (A8B2U2 whole entry, looked up): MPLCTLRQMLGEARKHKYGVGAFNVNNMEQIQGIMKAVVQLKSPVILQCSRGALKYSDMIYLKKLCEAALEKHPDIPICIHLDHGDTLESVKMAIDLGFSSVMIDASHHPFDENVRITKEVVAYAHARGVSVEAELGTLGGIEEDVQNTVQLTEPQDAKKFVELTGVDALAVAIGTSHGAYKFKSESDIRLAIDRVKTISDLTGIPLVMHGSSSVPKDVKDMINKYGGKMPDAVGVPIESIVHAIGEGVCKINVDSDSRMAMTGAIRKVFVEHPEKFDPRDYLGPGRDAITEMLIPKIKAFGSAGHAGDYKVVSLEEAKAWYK
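Giardia FBPA (40 nM reagent) was preincubated 10 min at RT with compound (up to 57.5 uM final), then substrate plus GAPDH/TPI/NAD/arsenate coupling system with diaphorase/resazurin was added; resorufin fluorescence (525/598 nm) was read after 20 min.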
Sm TGR block = blocks Schistosoma mansoni thioredoxin glutathione reductase; Q962Y6; purified TGR, DTNB reduction, TNB absorbance 405 nm; Potency, µM (highest dose often 114 µM), without a hit: at the top dose activity change, negative = inhibition, most hits filed as inhibitors; 360,000 compounds, 3% hits; further: nearly all actives have a fitted effect of over 60% in size
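TGR 20 nM + NADPH 100 uM (dispensed conc.), cpd preinc 15 min RT; start with NADPH (500 uM addition) then DTNB (15 mM addition). Kinetic TNB absorbance, 405 nm filter. Four-parameter Hill fit across titration.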
AmpC detergent = AmpC beta-lactamase inhibition with detergent present; P00811; AmpC hydrolysis of nitrocefin, absorbance 480 nm, 0.01% Triton; Potency, µM (top dose mostly 114 µM), for inactives: top-dose activity change, negative = inhibition, most hits filed as inhibitors; 370,000 compounds, 0.041% hits;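 further: 0% = no-compound wells and -100% = no-enzyme wells; nearly all actives have a fitted effect of over 25% in size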
Target sequence (P00811 whole entry, looked up): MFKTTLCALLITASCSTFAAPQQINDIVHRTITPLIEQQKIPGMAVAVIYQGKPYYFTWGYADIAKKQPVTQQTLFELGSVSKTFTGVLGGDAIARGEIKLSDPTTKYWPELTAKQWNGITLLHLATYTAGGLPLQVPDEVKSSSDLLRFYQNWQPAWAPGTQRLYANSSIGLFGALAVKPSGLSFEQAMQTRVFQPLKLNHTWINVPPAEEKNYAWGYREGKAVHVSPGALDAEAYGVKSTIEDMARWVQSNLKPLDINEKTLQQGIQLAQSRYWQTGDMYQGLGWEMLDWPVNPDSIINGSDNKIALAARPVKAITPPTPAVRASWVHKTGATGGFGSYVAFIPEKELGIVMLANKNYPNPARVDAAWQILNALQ
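20 mM phosphate pH 7.0 + 0.01% (detergent screen) or 0.0001% Triton X-100; 5.3 nM AmpC reagent; cpd preinc 15 min RT; nitrocefin (800 uM stock) to start; A480 q20 s × 4 min; Activity was normalised to no-enzyme and no-compound control wells.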
RE007 growth inh = less growth of the S. pombe RE007 Vpr strain | S. pombe RE007 Vpr strain, BacTiter-Glo ATP luminescence, 24 h | Potency, µM (doses to about 92.2 µM), without a hit: at the top dose activity change, negative = less growth, actives largely listed as inhibitors | 360,000 compounds, 0.21% hits | AID 651644; active means well fitted falling curve with a large enough effect; inconclusive means small, poorly fitted or top-dose-only effect; inactive means no such curve, though single readings can be large or run the other way; further: nearly all actives have a fitted effect of over 50% in size
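Fission yeast strain RE007, carrying one chromosomally integrated HIV-1 vpr copy, was seeded at OD 0.01 in PMG+AL medium with 23 nL pinned compound. After 24 h at 30 °C and 99% humidity, viability was read by BacTiter-Glo luminescence.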
AmpC inh no detg = AmpC beta-lactamase inhibition without detergent; 330,000 compounds, 0.52% hits; AmpC nitrocefin hydrolysis, absorbance 480 nm, 0.0001% Triton; AID 485341; Potency, µM (top dose mostly 57.1 µM), without a hit: at the top dose activity change, negative = inhibition, usual class: inhibitors;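 further: plate controls were no compound for no effect and no enzyme for full effect; nearly all actives have a fitted effect of over 20% in size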
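AmpC (5.3 nM in the dispensed reagent) in 20 mM phosphate pH 7.0 with 0.01% (detergent screen) or 0.0001% Triton X-100 was preincubated with compounds for 15 min at room temperature. Nitrocefin was then added from an 800 uM solution, and hydrolysis was followed at 480 nm.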
Numbers without * were called inactive; u = inconclusive; x = not tested or not shown; ! = a repeat was not active; [ ] = dose if it differs, or a comment. Unless noted, the call rests on the fitted dose curve; in most records, active means well fitted curve in the direction sought with a large enough effect; inconclusive means small, poorly fitted or top-dose-only effect, or another doubt; inactive means no such curve, though single readings can be large; an effect the other way counts as inactive or inconclusive. Unless noted, on the % scale 0 is the no-effect control and ±100 the full control effect; potency means the concentration at half of the fitted maximal effect.

SMILES | Giardia FBPA inh | Sm TGR block | AmpC detergent | RE007 growth inh | AmpC inh no detg
Cc1ccc(C2=NN(C(=O)CCl)C(c3cccs3)C2)o1 (centres undefined) | -1% | 3.2µM* | -7% | -1% | -10%
CCCCSc1nnc(-c2c[nH]c3ccccc23)n1C | 1% | -29% | -10% | 0% | -13%
COc1ccc(-c2csc(NC(=O)c3ccc(S(=O)(=O)N4CCc5ccccc5C4)cc3)n2)cc1 | 2% | -22% | u | -9% | 8.9µM*
Cc1nc2ccccc2c(=O)n1NC(=O)c1ccco1 | 3% | -7% | -4% | 4% | -23%
O=C(Cc1ccccc1)OCn1nnc2ccccc2c1=O | 6% | 7% | -7% | -11% | -17%
O=C(NCc1ccco1)NC(=O)c1csc([N+](=O)[O-])c1 | 0% | -20% | -3% | 5% | -37%
O=C(CC(Nc1ccc(Cl)cc1Cl)C(=O)O)c1ccccc1 (centres undefined) | 3% | 3.2µM* | 4% | -8% | -17%
CC(C)OC(=O)c1c(NC(=O)C2CC=CCC2C(=O)O)sc2c1CCCCC2 (centres undefined) | 13% | -23% | 0% | -11% | -34%
CN1CCC=C(C(=O)N2c3ccccc3Sc3ccc(Cl)cc32)C1 | -13% | -4% | -2% | -5% | 103%
Cn1cccc1/C=C1\CCc2ccccc2C1=O | -15% | 5% | u | 35µM* | -25%
COc1cc(/C=C2\N=C(C)OC2=O)cc(OC)c1OC | 2% | 18µM* | -8% | -1% | -22%
Oc1ccc2ccccc2c1CN1CCN(C/C=C/c2ccccc2)CC1 | -8% | 2.8µM* | 4% | -28% | -23%
CCCCc1ccc(NC(=O)CSCc2cc(=O)[nH][nH]2)cc1 | 0% | -3% | -1% | 21% | 18µM*
CCc1ccc(CN(C)C(=O)CC2C(=O)NCCN2Cc2ccoc2)cc1 (centres undefined) | -3% | 18µM* | 6% | 7% | 39%
COc1ccc(C2CC(=O)c3cc(-c4nc(-c5ccc(Cl)cc5)c(C)s4)c(=O)[nH]c3C2)cc1 (centres undefined) | x | 3% | 19% | x | x
Cc1nn(-c2ccc(Cl)cc2)c(=O)c2c(C)noc12 | 7% | -8% | -7% | -9% | -15%
CCOc1ccc(C2=Cc3cc(OC)c(OC)cc3C(=C(Cl)Cl)O2)cc1 | -26% | 35µM* | 0% | x | 22%
CC(/C=N/NC(=O)Cc1cccn1C)=C\c1ccco1 | -5% | 25µM* | -1% | -1% | u
CCCCCOc1cccc(C2C(C(=O)c3cccs3)=C(O)C(=O)N2CCN2CCOCC2)c1 (centres undefined) | x | x | x | -23% | x
CC1CCC(CN2C(Nc3ccccc3)=NC[C@@H]2C)CC1 (some centres undefined) | -5% | 1% | -14% | 4% | -11%
Cc1oc2c(c1C(=O)c1ccccc1)C(=O)C(=O)c1ccccc1-2 | 1.1µM* | u | 4% | u | -55%
CCCCn1c(CN2C(=O)c3ccccc3C2=O)nc2ccccc2c1=O | 2% | 0% | -8% | -1% | -1%
CC(C)CCNC(=O)c1ccc2c(c1)NC(=O)C(CS(=O)(=O)Cc1cccc(Br)c1)N2 (centres undefined) | x | 50µM* | 2% | x | x
CCOC(=O)c1c(OCC)[nH]c2c1cc(O)c1ccccc12 | 20µM* | 6%[11.4 µM] | -13% | -18% | -46%
COc1ccc(N(C(=O)c2snc(C(N)=O)c2N)C(C(=O)NCC2CCCO2)c2ccc3ncccc3c2)cc1OC (centres undefined) | 7% | -3% | -12% | -4% | 72%
SMILES | Giardia FBPA inh | Sm TGR block | AmpC detergent | RE007 growth inh | AmpC inh no detg
CCc1ccc(C(=O)Nc2ccc3c(c2)n(C)c(=O)n3C)cc1 | -3% | -28% | -11% | 2% | 27%
Cc1cccc(-n2c(CNC(=O)Cc3ccccc3)n[nH]c2=S)c1 | -19% | 0% | u | 8% | -9%
Cc1oc(-c2cccs2)nc1CS(=O)CC(=O)NCCCOC(C)C (centres undefined) | x | 14µM* | -11% | 11% | 1%
Cc1cccc(NC(=O)CSc2nc(=O)n(Cc3ccco3)c3c2CCC3)c1C | x | -26% | -1% | x | x
Cc1ccc2cn[nH]c2c1NC(N)=S | 0% | -8% | -14% | -12% | -6%
O=C(c1ccc2nc(-c3ccco3)c(-c3ccco3)nc2c1)N1CCC2(CC1)OCCO2 | 7.1µM* | 1.6µM* | -3% | -9% | 72%
O=S(=O)(c1ccccc1)c1nc(-c2cccc(Cl)c2)oc1N1CCOCC1 | x | 32µM*! | 1% | -8% | -15%
Cc1ccc(/C=C/C(=O)N2CCN(S(=O)(=O)/C=C/c3ccccc3)CC2)o1 | -15% | 14µM* | -3% | -2% | 17%
CCCOc1ccc(/C(O)=C2/C(=O)C(=O)N(CCCN3CCOCC3)C2c2ccncc2)cc1 (centres undefined) | u | 11µM* | -2% | x | -21%
Cc1ccc(N/N=C/c2ccncc2)cc1 | 5% | 50µM* | 5% | 7% | -14%
Cc1cc(=O)oc2ccc(OCC(=O)N3CCC(C)CC3)cc12 | 4% | 18µM* | u | 2% | 1%
Cc1cccc(N(Cc2cc3ccc(C)cc3[nH]c2=O)C(=O)c2ccco2)c1 | 0% | 4.5µM* | 12% | -6% | -10%
O=C(O)C1Nc2c(O)cccc2C2C=CCC12 (centres undefined) | u | 8.9µM* | u | 16% | u
COc1ccc(CC(=O)N(Cc2ccccc2)c2cccc(C)c2)cc1OC | x | 5% | -1% | -13% | 93%
Cn1nnnc1SCC(=O)Nc1ccc(Br)cc1Br | x | x | x | 9% | -12%
O=C(N1CCOCCOc2ccccc2OCCOCC1)C(F)(F)F | 6% | 3% | u | 8% | -2%
O=C(N/N=C/C=C/c1ccco1)/C(=C/c1ccccc1)NC(=O)c1ccccc1 | -20% | 45µM* | u | -17% | -41%
COc1cccc(CN(C)C(=O)c2cc(-c3ccc(F)cc3)nc3ccccc23)c1 | x | 2.2µM* | 4% | 5% | -1%
CCOC(=O)c1ccc(NC(=O)C(Cc2ccccc2)N2Cc3ccccc3C2=O)cc1 (centres undefined) | x | 1% | -7% | x | x
CN(C)CCNC(=O)c1cccc(S(=O)(=O)Nc2ccccc2F)c1 | 0% | u | -4% | -6% | -15%
CCn1nnnc1SCC(=O)Nc1nc2ccc(OC)cc2s1 | -3% | -4% | u | -22% | -14%
Cc1cc(C)nc(SCC(=O)c2ccc(F)cc2)n1 | 3% | -21% | -12% | 3% | 14%
O=C(CC1OCC2CCCN2C1=O)Nc1ccc([N+](=O)[O-])cc1 (centres undefined) | 0% | 25µM* | -10% | u | -36%
Cc1ccc(-c2cc(C(=O)NCc3ccco3)c3ccccc3n2)s1 | -17% | 28µM* | 2% | 2% | -27%
